Results on 36 compounds are retold here after PubChem BioAssay (NCI).

Molecules are shown by their SMILES. Compounds without any hit were thinned out: in the full panel of roughly 79,000, 15% have a hit. Unmarked numbers belong to inactive results. Active and inactive are the calls of the source. Cut-off read from the data, not from the text of the source: active = growth inhibition above about 70%; inactive = the rest.

Experiment [1] in a line: NCI Yeast Anticancer Drug Screen. Data for the rad50 strain (AID 155).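 Note: 0% = growth of vehicle-only cultures of the same strain.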 To be noted: S. cerevisiae rad50 strain growth inhibition; at 50.0 µM; active compounds read high. Summed up:
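Vehicle-treated cultures provide the reference for the growth inhibition reported for compound-exposed, repair-deficient yeast.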

Experiment [2] can be described thus: NCI Yeast Anticancer Drug Screen. Data for the mec2-1 strain (AID 157). To be noted: S. cerevisiae mec2-1 strain, at 50.0 µM, active compounds read high. Summed up:
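Mutant yeast (mec2-1) grown with compound; growth inhibition relative to vehicle control reported.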

Experiment [3] in a line: NCI Yeast Anticancer Drug Screen. Data for the sgs1 mgt1 strain (AID 161).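 Note: 0% = growth of cultures given vehicle only.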 To be noted: S. cerevisiae sgs1 mgt1 strain, at 50.0 µM, active compounds read high. Summed up: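 Compounds are added to genetically altered yeast, and growth is compared with cultures given vehicle alone to give percent inhibition.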
Experiment [4] in a line: NCI Yeast Anticancer Drug Screen. Data for the cln2 rad14 strain (AID 165).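 Note: 0% = growth equal to vehicle treated cultures.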 The conditions noted are these: S. cerevisiae cln2 rad14 strain, at 50.0 µM, active compounds read high. In a few lines:
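Readout is yeast growth inhibition versus vehicle-treated controls, using a strain with cln2 and rad14 alterations exposed to compound.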

A short description of experiment [5]: NCI Yeast Anticancer Drug Screen. Data for the bub3 strain (AID 167). The conditions noted are these: S. cerevisiae bub3 mutant strain, at 50.0 µM, active compounds read high. In a few lines:
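Mutant yeast screening strain plus compound; vehicle-treated cultures serve as the 0% inhibition reference.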

Experiment [6] in a line: NCI Yeast Anticancer Drug Screen. Data for the mlh1 rad18 strain (AID 175). The conditions noted are these: S. cerevisiae mlh1 rad18 strain growth inhibition; at 50.0 µM; active compounds read high. Summed up:
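Genetically defined yeast (DNA repair-deficient) exposed to compounds; growth inhibition determined relative to vehicle.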

As for `CC(=O)Nc1ccc(C(C#N)C(C#N)c2ccccc2)cc1` (stereo unspecified), the growth inhibition in experiment [1] was -1.5%; in experiment [2], 8.75%; in experiment [3], -0.1%; in experiment [4] it was -68.3%; in experiment [5], 11.8%; in experiment [6], -2.55%.

`CCOC(=O)C1(C(=O)OCC)C(C#N)(C#N)C1(C#N)C#N`: the growth inhibition is -0.8% in experiment [1]; 1.75% in experiment [2]; -7.2% in experiment [3]; -7.3% in experiment [4]; -1.65% in experiment [5]; -11.3% in experiment [6].

Turning to `Nc1ncnc2c1ncn2CCCCCO`, the growth inhibition in experiment [1] was 5.15%; in experiment [2], 49.7%; in experiment [3], 13.7%; in experiment [4], 7.35%; in experiment [5], 3.45%; in experiment [6], 13.3%.

With `CN(C)c1nc(Oc2nc(N(C)C)nc(N(C)C)n2)nc(N(C)C)n1`, the growth inhibition in experiment [1] is -21.8%; in experiment [2], -26.6%; in experiment [3], -30.9%; in experiment [4] it was -8.5%; in experiment [5], -21.4%; in experiment [6], -31.9%.

In the case of `C=C1C[C@]23CC[C@@H]4C(CO)(CO)CC(=O)C[C@]4(C)[C@@H]2C(O)C[C@H]1C3` (stereo partly specified), the growth inhibition was 30.6% in experiment [1]; 17.9% in experiment [2]; 17.8% in experiment [3]; -5.05% in experiment [4]; 7.05% in experiment [5]; 30.9% in experiment [6].

With `C=CCNC(=O)/C(C)=C(\C)c1ccc(F)cc1`, the growth inhibition in experiment [1] was 4.15%; in experiment [2] it was 6%; in experiment [3] it was 3.2%; in experiment [4] it was -17.7%; in experiment [5], 2.5%; in experiment [6], -4.7%.

Turning to `O=C1CSC(c2cccc(O)c2)N1c1nncs1` (stereo unspecified), the growth inhibition was 6.75% in experiment [1]; 12.9% in experiment [2]; 21.9% in experiment [3]; 12.7% in experiment [4]; 14.2% in experiment [5]; 15.2% in experiment [6].

In the case of `O=[N+]([O-])c1ccc(C2CC(c3ccccc3)=NN2c2ccccc2)cc1` (stereo unspecified), the growth inhibition is 7.65% in experiment [1]; -8.85% in experiment [2]; 1.3% in experiment [3]; -8.9% in experiment [4]; 17.9% in experiment [5]; -9.05% in experiment [6].

Regarding `COc1ccc(/C=C/c2ccc3ccccc3[n+]2C)cc1OC`, the growth inhibition in experiment [1] is 32%; in experiment [2], 4.55%; in experiment [3], 32.6%; in experiment [4] it was 21.3%; in experiment [5], 0.7%; in experiment [6] it was 15.9%.

With `CCN(CC)CCC(O)(c1cccc(Cl)c1)C1CCCCC1` (stereo unspecified), the growth inhibition in experiment [1] was -1.4%; in experiment [2] it was -6.25%; in experiment [3], -3.1%; in experiment [4] it was -68%; in experiment [5], -7.95%; in experiment [6] it was -7.25%.

For the compound `Brc1ccc(/C=C/c2ccnnc2)cc1`, the growth inhibition in experiment [1] was 41.5%; in experiment [2], 33.8%; in experiment [3], 34.6%; in experiment [4], 25.5%; in experiment [5], 47.7%; in experiment [6] it was 34.4%.

Consider `O=C(O)COc1cc([N+](=O)[O-])c(Cl)cc1Cl`, for which the growth inhibition in experiment [1] is 7.75%; in experiment [2], -11.9%; in experiment [3] it was 18.6%; in experiment [4], 15.6%; in experiment [5], -1.4%; in experiment [6] it was 20.6%.

Turning to `[Mn+2].[Mn+2].c1ccc2c(c1)-c1nc-2nc2[n-]c(nc3nc(nc4[n-]c(n1)c1ccccc41)-c1ccccc1-3)c1cc3c4nc5nc(nc6[n-]c(nc7nc(nc([n-]4)c3cc21)-c1ccccc1-7)c1ccccc61)-c1ccccc1-5`, the growth inhibition was 15.4% in experiment [1]; -0.9% in experiment [2]; -8.75% in experiment [3]; -21.2% in experiment [4]; 0.4% in experiment [5]; 21.8% in experiment [6].

Consider `CCn1nc(C)c2c1C(=O)NCC(=O)N2`, for which the growth inhibition is -34.1% in experiment [1]; -44.6% in experiment [2]; -26.9% in experiment [3]; -10.4% in experiment [4]; -17.6% in experiment [5]; -2.3% in experiment [6].

`C=CCC(OCCC)c1ccc2c(c1)OCO2` (stereo unspecified): the growth inhibition in experiment [1] was -7.1%; in experiment [2] it was 0.6%; in experiment [3] it was -0.65%; in experiment [4] it was 5.05%; in experiment [5], 3.4%; in experiment [6] it was -12.6%.

For `CSC1=NC=C(C#N)C2=NC(c3c(F)cccc3Cl)NN12` (stereo unspecified), the growth inhibition in experiment [1] is 30.3%; in experiment [2], 7.65%; in experiment [3] it was 35.3%; in experiment [4], 26.2%; in experiment [5], 24.6%; in experiment [6], 26.8%.

For `CCCc1[nH]n(-c2cccc([N+](=O)[O-])c2)c(=O)c1N=Nc1ccc(Cl)cc1`, the growth inhibition in experiment [1] was 40.9%; in experiment [2], 24.1%; in experiment [3], 21.5%; in experiment [4] it was 20.9%; in experiment [5], -2.5%; in experiment [6], 26.9%.

Consider `O=C(c1ccc(Cl)cc1)c1ccc(OCCSCCCCCCCCCCSCCOc2ccc(C(=O)c3ccc(Cl)cc3)cc2)cc1`, for which the growth inhibition in experiment [1] was -43.1%; in experiment [2], -27.7%; in experiment [3], -35.1%; in experiment [4] it was -9.4%; in experiment [5] it was -38.6%; in experiment [6], -30.9%.

Consider `CC(=O)Nc1ccc(N=C/C=C/c2ccccc2)cc1`, for which the growth inhibition in experiment [1] is -24.6%; in experiment [2] it was -56.5%; in experiment [3], 5.9%; in experiment [4] it was 2.05%; in experiment [5], -44.5%; in experiment [6], 2.05%.

Regarding `CC(C)(C)OC(=O)Cc1ccc([N+](=O)[O-])cc1`, the growth inhibition in experiment [1] was 2%; in experiment [2] it was -19.6%; in experiment [3] it was -10.7%; in experiment [4], -5.85%; in experiment [5], -3.05%; in experiment [6], -17.7%.

Regarding `CSC(=O)c1sc(SC)[n+](-c2ccccc2)c1O`, the growth inhibition in experiment [1] was 4.95%; in experiment [2] it was -20.2%; in experiment [3] it was -1%; in experiment [4] it was -5.5%; in experiment [5], -13.3%; in experiment [6], -7.9%.

In the case of `CCOC(=O)N1CCN(P(=O)(c2ccccc2)N2CCN(C(=O)OCC)CC2)CC1`, the growth inhibition in experiment [1] is 7.35%; in experiment [2] it was -28.4%; in experiment [3], 1.85%; in experiment [4] it was -31.6%; in experiment [5], -0.75%; in experiment [6] it was 9.85%.

With `COc1ccc(/C=C/C(=O)N(C)C)cc1`, the growth inhibition in experiment [1] was 3.1%; in experiment [2], 5.65%; in experiment [3], -0.15%; in experiment [4], 12.4%; in experiment [5], -2.5%; in experiment [6], -3.05%.

For the compound `CCOC1([N+](=O)[O-])c2ccccc2-c2nc3ccccc3cc21` (stereo unspecified), the growth inhibition in experiment [1] was 96.8% (active); in experiment [2], 75.5% (active); in experiment [3], 74% (active); in experiment [4] it was 63.7%; in experiment [5] it was 78.8% (active); in experiment [6] it was 92.4% (active).

Take `COC(=O)/C(=N/NC(N)=O)C(C(=O)OC)C(=O)C(=O)Nc1ccc(Cl)cc1` (stereo unspecified): the growth inhibition is 1.4% in experiment [1]; -21.8% in experiment [2]; -16.9% in experiment [3]; 13.8% in experiment [4]; -14.4% in experiment [5]; -34.5% in experiment [6].

For `O=S1(=O)NNC(=NCc2ccc(Cl)c(Cl)c2)c2ccccc21`, the growth inhibition in experiment [1] was 11.2%; in experiment [2] it was -11.8%; in experiment [3] it was -6.15%; in experiment [4] it was -1.4%; in experiment [5], 3.2%; in experiment [6], -16.4%.

For the compound `c1ccc(Cc2nnc3n2CCC(c2ccccc2)S3)cc1` (stereo unspecified), the growth inhibition was -9.8% in experiment [1]; 1.3% in experiment [2]; -10.9% in experiment [3]; 2.4% in experiment [4]; 5.05% in experiment [5]; -0.25% in experiment [6].

As to `CC(=O)Nc1cc(F)c(N=Nc2ccc(F)cc2)c(F)c1`, the growth inhibition in experiment [1] was 5.3%; in experiment [2] it was -0.6%; in experiment [3], 13.4%; in experiment [4], -36.9%; in experiment [5] it was -16.1%; in experiment [6] it was 3.45%.

On to `CCCCOC(=O)C(C)OC(=O)/C=C\C(=O)OC(C)C(=O)OCCCC` (stereo unspecified), for which the growth inhibition was 7.5% in experiment [1]; -7.5% in experiment [2]; 6.9% in experiment [3]; 4.05% in experiment [4]; 2.4% in experiment [5]; 15.9% in experiment [6].

For `CCc1nc(N)nc(N)c1-c1ccc(OC)c([N+](=O)[O-])c1`, the growth inhibition in experiment [1] was 3.25%; in experiment [2], -14.7%; in experiment [3], -27.2%; in experiment [4], 24.9%; in experiment [5], -21.4%; in experiment [6] it was 7.9%.

For the compound `COc1c(NC(=O)C(Br)C(Br)C(=O)O)cccc1[N+](=O)[O-]` (stereo unspecified), the growth inhibition was -20.9% in experiment [1]; 19.5% in experiment [2]; -7.65% in experiment [3]; 85% (active) in experiment [4]; -2.85% in experiment [5]; -2.25% in experiment [6].

Turning to `CC(=O)OCC(=O)[C@@]1(O)CC[C@H]2[C@@H]3CC[C@H]4[C@H](Br)C(=O)CC[C@]4(C)[C@H]3C(=O)C[C@@]21C`, the growth inhibition is -20.1% in experiment [1]; -33.1% in experiment [2]; -11.3% in experiment [3]; -12.8% in experiment [4]; -8.1% in experiment [5]; -23.9% in experiment [6].

Consider `COc1ccc([N+](=O)[O-])cc1F`, for which the growth inhibition was 10.9% in experiment [1]; -12.8% in experiment [2]; 5.5% in experiment [3]; -6.9% in experiment [4]; 8.25% in experiment [5]; 31.8% in experiment [6].

For `c1ccc(N=NC(N=Nc2ccccc2)=P(c2ccccc2)(c2ccccc2)c2ccccc2)cc1`, the growth inhibition in experiment [1] is 56.4%; in experiment [2] it was 98.7% (active); in experiment [3], 53%; in experiment [4] it was 64.6%; in experiment [5] it was 46.7%; in experiment [6], 61.9%.

Consider `CCOC(=O)NC(C)(C)CN(CCO)C(=O)OCC`, for which the growth inhibition was -5.9% in experiment [1]; -3.4% in experiment [2]; 1.4% in experiment [3]; -4.9% in experiment [4]; -21.9% in experiment [5]; -8.7% in experiment [6].

For `C(#[C][Sn]([c]1ccccc1)([c]1ccccc1)[c]1ccccc1)c1ccccc1`, the growth inhibition in experiment [1] was 98.3% (active); in experiment [2], 95.5% (active); in experiment [3], 97.8% (active); in experiment [4] it was 98.5% (active); in experiment [5] it was 98.8% (active); in experiment [6], 98.6% (active).
